Calls of active or inactive are those of the source. Unless noted, the rule behind the calls is not given here.
What was measured:
[1] = resazurin metabolic signal in HepG2 cells – cell-based, resazurin fluorescence, 24 h, PK04 Diversity Set, profiling panel (AID 1172); conditions: HepG2 viability, higher = more signal
[2] = budding yeast growth changes without added modifier – OD600, strain BY4716, 24 h, basal condition, primary screen (AID 1173); conditions: S. cerevisiae BY4716 growth, OD600, 24 h; higher = more signal, called active from +8 up or from −8 down
[3] = viability profiling in MM1S myeloma cells – cell-based, resazurin fluorescence, basal, 24 h, PK04 Diversity Set, profiling panel (AID 1174); conditions: higher = more signal, called active from +8 up or from −8 down;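 note: MM1S multiple myeloma cell line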
[4] = biological target: Dihydroorotate dehydrogenase (quinone), mitochondrial (Plasmodium falciparum (isolate 3D7)) (UniProt Q08210); experiment: inhibition of P. falciparum DHODH – biochemical, C-terminal His tag, absorbance 600 nm, primary screen (AID 1175); conditions: PfDHODH enzyme, DCIP absorbance 600 nm; higher = more signal, called active from +8 up or from −8 down;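 note: recombinant parasite enzyme with a five histidine tag at its C terminus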
[5] = inhibition of PAO1 biofilm formation – strain PAO1, LB-PBS medium, absorbance 600 nm, primary screen (AID 1176); conditions: P. aeruginosa PAO1 growth/biofilm, A600, 12 h; higher = more signal
[6] = growth modulation of vineyard yeast isolate – strain RM11-1a, OD600, basal, 24 h, primary screen (AID 1177);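 note: cultures grown under basal conditions with no added stressor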; conditions: S. cerevisiae RM11-1a growth, OD600, 24 h; higher = more signal, called active from +8 up or from −8 down
[7] = growth of efflux-deficient E. coli DRC39 – strain DRC39, OD650, 24 h, E. coli filamentation inducers, primary screen (AID 1178);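 note: growth measured as culture turbidity by optical density at 650 nm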; conditions: E. coli DRC39 acrAB, higher = more signal, called active from +8 up or from −8 down
[8] = growth of efflux-deficient E. coli DRC39 – strain DRC39, OD650, 48 h, E. coli filamentation inducers, primary screen (AID 1179);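 note: screen aims at cell division blockers that make cells filament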; conditions: E. coli DRC39 delta-acrAB growth, higher = more signal, called active from +8 up or from −8 down
[9] = viability profiling in RPMI8226 myeloma cells – cell-based, resazurin fluorescence, basal, 24 h, PK04 Diversity Set, profiling panel (AID 1180); conditions: higher = more signal;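 note: RPMI8826 multiple myeloma cell line at 5000 cells per well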
[10] = biological target: E3 ubiquitin-protein ligase XIAP (Homo sapiens) (UniProt P98170); experiment: small molecules binding XIAP protein – biophysical, small-molecule microarray, fluorescence 635 nm, primary screen (AID 1181); conditions: higher = more signal;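 note: score merges 667 nm emission and signal to noise over triplicate slides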
[11] = test system: XIP peptide (Xip251-270) binding; experiment: XIP fragment 251-270 binding compounds – biochemical, small-molecule microarray, fluorescence 635/667 nm, 0.1 µg/mL protein, primary screen (AID 1182); conditions: fluorescent protein binding, 635 nm, higher = more signal, called active from +8 up or from −8 down
XIP peptide (Xip251-270) = experiment: compounds binding XIP fragment 251-270 – biochemical, small-molecule microarray, fluorescence 635/667 nm, 0.5 µg/mL protein, primary screen (AID 1183); conditions: fluorescence 635 nm, higher = more signal
[12] = blood-stage malaria parasite viability loss – strain 3D7, DAPI fluorescence, 100 nL, primary screen (AID 1184);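 note: parasites grown inside human red blood cells in medium with human serum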; conditions: P. falciparum 3D7 growth, 3 d, higher = more signal
[13] = biological target: Homeobox protein Hox-A13 (Mus musculus) (UniProt Q62424); experiment: disruptors of Hoxa13 oligonucleotide interaction – biochemical, fluorescence polarization, labeled oligonucleotide, primary screen (AID 1185); conditions: Hoxa13:DNA binding, 15 min, higher = more signal, called active from +8 up or from −8 down
[14] = blockers of DNA damage checkpoint Chk1 activation – imaging, HeLa, hydroxyurea, phospho-Chk1 antibody, percent positive cells, primary screen (AID 1186); conditions: hydroxyurea-induced phospho-Chk1 immunofluorescence imaging, higher = more signal
[15] = blockers of DNA damage checkpoint Chk1 activation – imaging, HeLa, hydroxyurea, phospho-Chk1 nuclear intensity, primary screen (AID 1187); conditions: hydroxyurea-induced phospho-Chk1 immunofluorescence imaging, higher = more signal

Dihydroorotate dehydrogenase (quinone), mitochondrial (Plasmodium falciparum (isolate 3D7)), sequence (Q08210 whole entry, looked up): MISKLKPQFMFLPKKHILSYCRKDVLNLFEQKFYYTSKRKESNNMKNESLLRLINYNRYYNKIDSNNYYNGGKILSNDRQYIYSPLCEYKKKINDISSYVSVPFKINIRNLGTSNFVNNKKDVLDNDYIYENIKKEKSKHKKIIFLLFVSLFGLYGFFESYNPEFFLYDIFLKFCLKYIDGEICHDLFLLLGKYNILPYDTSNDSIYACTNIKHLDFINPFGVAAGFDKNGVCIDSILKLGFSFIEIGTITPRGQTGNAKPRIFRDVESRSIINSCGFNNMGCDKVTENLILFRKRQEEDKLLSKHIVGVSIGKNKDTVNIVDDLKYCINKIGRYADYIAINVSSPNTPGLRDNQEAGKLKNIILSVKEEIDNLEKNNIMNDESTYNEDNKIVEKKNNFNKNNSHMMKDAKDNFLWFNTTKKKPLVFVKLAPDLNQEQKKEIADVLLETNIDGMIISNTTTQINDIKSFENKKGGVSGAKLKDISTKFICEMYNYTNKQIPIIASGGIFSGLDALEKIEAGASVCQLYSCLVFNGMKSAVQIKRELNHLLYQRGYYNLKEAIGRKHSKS
Homeobox protein Hox-A13 (Mus musculus), sequence (Q62424 whole entry, looked up): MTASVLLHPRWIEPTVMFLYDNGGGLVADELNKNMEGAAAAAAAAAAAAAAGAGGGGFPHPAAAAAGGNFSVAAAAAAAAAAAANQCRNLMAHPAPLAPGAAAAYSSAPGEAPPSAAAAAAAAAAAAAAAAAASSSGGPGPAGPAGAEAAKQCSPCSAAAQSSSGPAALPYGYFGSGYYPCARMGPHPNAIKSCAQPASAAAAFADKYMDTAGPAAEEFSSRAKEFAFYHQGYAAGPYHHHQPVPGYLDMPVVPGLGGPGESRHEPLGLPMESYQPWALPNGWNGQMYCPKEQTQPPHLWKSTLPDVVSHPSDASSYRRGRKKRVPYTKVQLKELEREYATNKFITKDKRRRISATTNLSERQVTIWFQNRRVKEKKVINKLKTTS
E3 ubiquitin-protein ligase XIAP (Homo sapiens), sequence (P98170 whole entry, looked up, the tested form may be a part): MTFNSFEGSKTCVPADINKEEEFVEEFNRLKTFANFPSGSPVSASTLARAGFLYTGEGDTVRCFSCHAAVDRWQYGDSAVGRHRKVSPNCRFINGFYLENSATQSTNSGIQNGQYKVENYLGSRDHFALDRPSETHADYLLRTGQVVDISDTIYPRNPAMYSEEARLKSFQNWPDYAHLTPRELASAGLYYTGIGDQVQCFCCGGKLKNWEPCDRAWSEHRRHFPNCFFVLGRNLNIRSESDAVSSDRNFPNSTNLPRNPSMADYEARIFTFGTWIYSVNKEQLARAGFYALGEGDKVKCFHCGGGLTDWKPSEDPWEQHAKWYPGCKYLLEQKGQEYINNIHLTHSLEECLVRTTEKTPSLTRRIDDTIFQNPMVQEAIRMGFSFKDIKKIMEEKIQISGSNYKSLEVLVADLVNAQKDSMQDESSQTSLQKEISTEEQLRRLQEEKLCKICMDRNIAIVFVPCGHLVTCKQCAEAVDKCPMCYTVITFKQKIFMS

| SMILES | z-score [1] | z-score [2] | z-score [3] | composite z-score [4] | z-score [5] | z-score [6] | z-score [7] | z-score [8] | z-score [9] | composite z-score [10] | composite z-score [11] | composite z-score (XIP peptide (Xip251-270)) | z-score [12] | z-score [13] | z-score [14] | z-score [15] |
| --- | --- | --- | --- | --- | --- | --- | --- | --- | --- | --- | --- | --- | --- | --- | --- | --- |
| C=C[C@@H](COC(C)=O)N(C(=O)OC(C)(C)C)S(=O)(=O)c1ccc(Br)cc1 | -0.19 | -3.49 (inactive) | -2.19 (inactive) | -1.25 (inactive) | -0.938 (inactive) | 0.317 (inactive) | -0.0872 (inactive) | 0.499 (inactive) | -0.288 | 0.0618 | 0.805 (inactive) | 0.546 | 0.573 | -2.35 (inactive) | -0.506 (inactive) | -0.474 (inactive) |
| COc1cc(CO)cc(I)c1O[C@H]1C=C(C(=O)NCCO)C[C@@H](NCc2ccc(F)cc2)[C@@H]1O | -0.205 | -3.76 (inactive) | -1.29 (inactive) | 0.969 (inactive) | 0.507 (inactive) | 0.0419 (inactive) | 0.988 (inactive) | 0.878 (inactive) | -0.512 | -0.101 | -0.35 (inactive) | 0.728 | -3.1 | -7.05 (inactive) | -0.926 (inactive) | -2.03 (inactive) |
| NC(N)=NCCCn1cc(CNC(=O)[C@@H](N)Cc2ccccc2)nn1 | -0.686 | -0.85 (inactive) | -0.433 (inactive) | -2.75 (inactive) | -0.264 (inactive) | -0.297 (inactive) | 0.19 (inactive) | -0.0439 (inactive) | -0.68 | 0.012 | 0.196 (inactive) | -1.17 | 0.139 | -1.61 (inactive) | 0.262 (inactive) | -0.174 (inactive) |
| COc1ccc(CCNC(=O)[C@@H]2c3ccccc3C(=O)N(Cc3cc(C(F)(F)F)cc(C(F)(F)F)c3)[C@H]2c2ccc(CO)cc2)cc1 | 0.317 | -0.662 (inactive) | -0.295 (inactive) | -0.928 (inactive) | 0.279 (inactive) | 0.864 (inactive) | 0.619 (inactive) | 0.591 (inactive) | 0.451 | -0.213 | 0.381 (inactive) | 0.649 | -1.17 | -2.92 (inactive) | -0.198 (inactive) | 0.173 (inactive) |
| O=C1OCCC/C=C\[C@H]2OC34C=CCN(CCN5CCOCC5)C(=O)[C@H]3N(CCCCCCO)C(=O)[C@@H]4C12 (stereo partly drawn) | 0.287 | -0.549 (inactive) | 0.828 (inactive) | -1.38 (inactive) | 0.0251 (inactive) | -1.06 (inactive) | 0.251 (inactive) | 0.547 (inactive) | 0.56 | 0.122 | 3.43 (inactive) | 0.299 | -0.282 | -6.22 (inactive) | -0.039 (inactive) | 0.587 (inactive) |
| Cc1ccc(S[C@]2(C(=O)NCC(F)(F)F)CC(=O)N(Cc3ccccc3)[C@@H]2c2ccc(CO)cc2I)cc1 | 0.448 | -3.93 (inactive) | -3.15 (inactive) | 0.343 (inactive) | 0.848 (inactive) | -1.55 (inactive) | 0.531 (inactive) | 0.562 (inactive) | -2.27 | 0.0338 | -0.0862 (inactive) | 0.442 | 0.15 | -3.68 (inactive) | 0.475 (inactive) | 0.554 (inactive) |
| COc1ccc([Si](C)(C)[C@@H]2[C@@H](CC(=O)N(CCO)Cc3ccccc3)O[C@]3(C(=O)N(Cc4cccc(N5C(=O)c6cccc7cccc5c67)c4)c4ccccc43)[C@H]2C)cc1 | -0.47 | -0.304 (inactive) | -1.6 (inactive) | -1.29 (inactive) | 1.25 (inactive) | 0.323 (inactive) | 1.75 (inactive) | 1.51 (inactive) | -1.27 | -0.124 | -0.338 (inactive) | 0.604 | -2.52 | -0.625 (inactive) | -0.512 (inactive) | 0.0885 (inactive) |
| OCCCC1=CC(c2ccc(CN3CCCC3)cc2)N(Cc2sc3ccccc3c2Cl)CC1 (stereo not drawn) | -0.516 | -7.47 (inactive) | -0.846 (inactive) | 0.721 (inactive) | 0.367 (inactive) | 0.922 (inactive) | -0.365 (inactive) | -1.05 (inactive) | 0.234 | 0.0623 | 0.705 (inactive) | 0.797 | -3.1 | -1.38 (inactive) | -0.186 (inactive) | -0.276 (inactive) |
| O=C1C2C=CC(C(O)c3ccc(F)cc3)N(n3cnnc3)C2C(=O)N1Cc1ccccc1 (stereo not drawn) | -1.05 | 0.885 (inactive) | -0.794 (inactive) | -0.188 (inactive) | -0.128 (inactive) | -0.592 (inactive) | -0.352 (inactive) | -0.434 (inactive) | -1.47 | -0.145 | 0.34 (inactive) | 0.854 | -1.09 | -0.994 (inactive) | 0.0044 (inactive) | -1.28 (inactive) |
| COc1ccc([Si](C)(C)[C@@H]2[C@@H](CC(=O)N(CCO)Cc3ccccc3)O[C@]3(C(=O)N(Cc4cccc(N5CCOC5=O)c4)c4ccccc43)[C@H]2C)cc1 | -1.89 | 0.0608 (inactive) | -3.23 (inactive) | 0.0205 (inactive) | 1.76 (inactive) | 2.67 (inactive) | 0.577 (inactive) | -0.463 (inactive) | -2.42 | -0.02 | 1.18 (inactive) | 0.799 | -2.16 | -2.52 (inactive) | 0.437 (inactive) | -0.0407 (inactive) |
| COc1ccc([Si](C)(C)[C@@H]2[C@@H](CCn3cc([C@H](O)c4ccccc4)nn3)O[C@]3(C(=O)N(Cc4ccc(N5CCC5=O)cc4)c4ccccc43)[C@H]2C)cc1 | 0.606 | 0.204 (inactive) | -0.189 (inactive) | -0.102 (inactive) | 1.36 (inactive) | 2.06 (inactive) | 1.57 (inactive) | 1.18 (inactive) | 1.1 | -0.239 | -0.325 (inactive) | 0.641 | -2.47 | -2.32 (inactive) | -0.169 (inactive) | 0.663 (inactive) |
| CC(C)C(=C=CC[C@H](O)c1ccc(OCCO)cc1)C[C@H](O)c1ccccn1 | 0.748 | -1.7 (inactive) | 0.143 (inactive) | -0.575 (inactive) | 0.379 (inactive) | 0.673 (inactive) | 1.37 (inactive) | 0.879 (inactive) | 0.986 | 0.244 | -0.0991 (inactive) | 0.909 | -2.06 | -5.38 (inactive) | -0.0725 (inactive) | 0.223 (inactive) |
| COCCOC(=O)N1C(=O)[C@@]2(c3cc(C#CC4=CCCCC4)ccc31)[C@H](c1ccc(OCCO)cc1)N1[C@H](c3ccccc3)[C@H](c3ccccc3)OC(=O)[C@H]1[C@@H]2C(=O)N1CCN(c2ncccn2)CC1 | 0.205 | 1.7 (inactive) | 0.0789 (inactive) | -1.42 (inactive) | 2.28 (inactive) | 1.78 (inactive) | -0.294 (inactive) | 0.0375 (inactive) | 0.621 | 0.0219 | 0.975 (inactive) | 0.278 | -2.19 | 2.06 (inactive) | 0.313 (inactive) | 0.448 (inactive) |
| [N-]=[N+]=NCc1ccccc1[C@@H]1OC(c2ccc(OCCCO)cc2)=N[C@]1(CCS(=O)(=O)c1ccccc1)C(=O)NCC(O)CO (stereo partly drawn) | -0.618 | -0.543 (inactive) | -0.121 (inactive) | -0.716 (inactive) | 0.563 (inactive) | -0.397 (inactive) | 0.488 (inactive) | 1.2 (inactive) | -0.471 | 0.0731 | 2.02 (inactive) | 0.831 | -2.26 | -1.52 (inactive) | -0.519 (inactive) | -0.524 (inactive) |
| CCOc1cc(C(O)C2C=CC3C(=O)N(C)C(=O)C3N2Nc2ccccc2)ccc1O (stereo not drawn) | -0.687 | 1.11 (inactive) | -0.328 (inactive) | 0.684 (inactive) | 0.807 (inactive) | 2.32 (inactive) | -0.501 (inactive) | -0.861 (inactive) | -0.323 | 0.312 | 0.705 (inactive) | 0.273 | -0.211 | -2.42 (inactive) | -0.0768 (inactive) | -0.677 (inactive) |
| Cc1ccc(S[C@]2(C(=O)NCC(F)(F)F)CC(=O)N(C3CCCCC3)[C@@H]2c2ccc(CO)cc2I)cc1 | 0.04 | 0.108 (inactive) | 0.384 (inactive) | 0.0443 (inactive) | 0.201 (inactive) | -0.531 (inactive) | -0.0243 (inactive) | -0.223 (inactive) | -0.128 | -0.12 | -0.0988 (inactive) | 0.735 | -0.142 | -3.45 (inactive) | 0.148 (inactive) | 0.594 (inactive) |
| C=CCNC(=O)[C@H]1[C@@H]2C(=O)O[C@@H](c3ccccc3)[C@@H](c3ccccc3)N2[C@@H](c2ccc(O)cc2)[C@]12C(=O)N(C(=O)OCCOC)c1ccccc12 | -0.757 | 0.628 (inactive) | -0.331 (inactive) | 0.747 (inactive) | 0.229 (inactive) | 0.931 (inactive) | -0.919 (inactive) | -1.08 (inactive) | 0.164 | -0.02 | 0.995 (inactive) | 0.742 | -1.38 | -3.73 (inactive) | 0.175 (inactive) | -0.0776 (inactive) |
| COCCCNC(=O)[C@]1(CCS(=O)(=O)c2ccccc2)N=C(c2ccc(OCCCO)cc2)O[C@@H]1c1ccccc1CN=[N+]=[N-] | -0.776 | 1.67 (inactive) | -3.5 (inactive) | 0.36 (inactive) | 0.438 (inactive) | 1.62 (inactive) | 0.0971 (inactive) | 0.748 (inactive) | -0.601 | 0.481 | 1.51 (inactive) | 0.814 | -2.3 | -3.61 (inactive) | -0.684 (inactive) | -0.618 (inactive) |

— PubChem BioAssay
